# Measured values: PubChem BioAssay (NCI)
# About 83,000 compounds went through this panel and 20% of them were active in at least one assay; those are over-represented in the sample as a whole.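 The test compound was applied at a single concentration to cells in 96-well plates for 48 hours, and percent growth was recorded.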 Values without a mark were called inactive. Active and inactive are the calls of the source. The calls were made as follows: active = growth percent below 10; inactive = the rest.
# Tests used:
# Test in all cases: NCI-60 one-dose screen, 48 h (100 = growth as untreated, 0 = no growth, -100 = all killed)
# Conditions in all cases: 10 µM unless noted
# SR leukemia = test system: SR leukemia
# RPMI-8226 leukemia = test system: RPMI-8226 leukemia
# OVCAR-8 ovarian = test system: OVCAR-8 ovarian
# OVCAR-5 ovarian = test system: OVCAR-5 ovarian
# OVCAR-4 ovarian = test system: OVCAR-4 ovarian
# SK-OV-3 ovarian = test system: SK-OV-3 ovarian
# IGROV1 ovarian = test system: IGROV1 ovarian
# OVCAR-3 ovarian = test system: OVCAR-3 ovarian
# HS 578T breast = test system: HS 578T breast
# NCI/ADR-RES ovarian = test system: NCI/ADR-RES ovarian
SMILES,growth (SR leukemia),growth (RPMI-8226 leukemia),growth (OVCAR-8 ovarian),growth (OVCAR-5 ovarian),growth (OVCAR-4 ovarian),growth (SK-OV-3 ovarian),growth (IGROV1 ovarian),growth (OVCAR-3 ovarian),growth (HS 578T breast),growth (NCI/ADR-RES ovarian)
COc1ccc(-c2nc(SC)nc(N3CCOCC3)c2C#N)cc1,78.9%,91.2%,98.1%,99.7%,100%,89.4%,85%,98.5%,98.4%,94%
O=C(Nc1ccc2cc3ccc(NC(=O)N4CCCCCC4)cc3nc2c1)N1CCCCCC1,8.09% (active),-36.8% (active),-28.3% (active),4.88% (active),-44.8% (active),-36.7% (active),-48.5% (active),-69.2% (active),-33.2% (active),36.7%
Nc1c(Cl)cc([N+](=O)[O-])cc1Br,99.5%,86.8%,93.9%,103%,102%,110%,114%,102%,105%,95%
C=C1C(=O)O[C@H]2[C@H]1CC/C(CNC(=O)/C=C/c1ccccc1F)=C\CC[C@@]1(C)O[C@@H]21,8.95% (active),-2.96% (active),4.58% (active),27.7%,9.27% (active),96.6%,15%,-62.7% (active),58.2%,77.7%
Cc1cc(Nc2cccc(C(F)(F)F)c2)n2c(nc3ccccc32)c1C#N,31.6%,22.8%,43%,78%,34.6%,46.4%,57.6%,39.4%,68.5%,47.9%
O=C(/C=C/c1ccc[nH]1)c1ccc(-n2ccc(C(F)(F)F)n2)cc1,28.4%,-19.3% (active),88%,89%,97.7%,114%,103%,0.498% (active),100%,88.3%
NC(=O)c1ccc[n+](CC(=O)N2CCN(c3cc4c(cc3F)c(=O)c(C(=O)O)cn4C3CC3)CC2)c1,32.2%,74.3%,92.8%,114%,74.8%,117%,99.4%,69.4%,91.1%,99.8%
COc1ccc(-c2nc(N/N=C/c3cccc(O)c3)nc(N3CCOCC3)c2C#N)cc1,-20.3% (active),32.1%,68.8%,117%,89.3%,104%,71.2%,75.8%,69.3%,74.8%
CN(C)Cc1c(-c2ccccc2)[nH]c2ccccc12,95.6%,85.7%,102%,96.1%,117%,81.7%,110%,103%,100%,98.2%
COc1cc2ncnc(Nc3ccc(C(=O)/C=C/c4ccc(C(F)(F)F)cc4F)cc3)c2cc1OC,63.4%,12.8%,101%,103%,105%,123%,94.2%,101%,66.8%,102%
CC(N)C(=O)NNc1n[nH]c(=S)n1N (stereo not given),103%,104%,100%,92.9%,105%,109%,98.8%,97.6%,88.2%,99.9%
CC1(C)CC[C@]2(C(=O)NCC#CCN3CCOCC3)CC[C@]3(C)C(=CC[C@@H]4[C@@]5(C)Cc6c([nH]c7ccccc67)C(C)(C)[C@@H]5CC[C@]43C)[C@@H]2C1,90.9%,57.9%,90.8%,99.6%,91%,97.8%,116%,95.1%,107%,97%
Cc1c2c(cc[n+]1Cc1ccccc1)c1ccc(OCC3CCCCC3)cc1n2CC1CCCCC1,-57.7% (active),-45.2% (active),-90.1% (active),-95.5% (active),-94.3% (active),-53.4% (active),-70.6% (active),-100% (active),-36.2% (active),31.5%
CN(C)c1ccc(-c2c(C#N)c(N)n3nc(N)c(C#N)c3c2C#N)cc1,62.1%,32.2%,83.7%,63.7%,101%,71.3%,55.7%,85.3%,93.2%,90.4%
CCN(CC)CCCC(Nc1c2ccc(Cl)cc2nc2ccc(OC)cc12)c1ccc(Cl)cc1 (stereo not given),-32.9% (active),-18.6% (active),-37.7% (active),33.7%,20.3%,64.9%,-15.3% (active),-17.6% (active),-47.7% (active),-13.3% (active)
CC(=O)O[C@H]1CC[C@@]2(C)[C@@H](CC[C@@H]3[C@@H]2CC[C@@]2(C)[C@H]3CC[C@]2(O)C(C)=O)C1,91.8%,88.1%,109%,97.7%,102%,103%,99.7%,108%,97.2%,96%
COc1cc(NCCCN(CC(C)C)CC(C)C)c2ncccc2c1,84.9%,78%,94.5%,114%,17.2%,90.1%,80.3%,69.5%,92.3%,79.8%
C=C1C(=O)O[C@H]2[C@H]1CC/C(COC(=O)CCCCCC(=O)OC/C1=C/CC[C@@]3(C)O[C@H]3[C@H]3OC(=O)C(=C)[C@@H]3CC1)=C\CC[C@@]1(C)O[C@@H]21,3.39% (active),1.08% (active),12.2%,51.2%,37.2%,94.6%,7.45% (active),1.8% (active),18.7%,46.9%
CCCC1C(C(=O)OCC)=C(N)Oc2cc(O)ccc21 (stereo not given),90.1%,98.5%,107%,108%,89.3%,88.3%,76.4%,96.6%,101%,94.3%
COc1cc(-c2cc(=O)oc3cc(O)ccc23)cc(OC)c1OC,97.6%,41.8%,84.9%,103%,73%,135%,94%,88.4%,88.5%,88.3%
Cc1cn(-c2cc(C(=O)Nc3cccc(C#Cc4cccc5[nH]nc(N)c45)c3)cc(C(F)(F)F)c2)cn1,49.9%,20.1%,48.8%,44.2%,38%,72.6%,25.5%,77.7%,39.4%,98.6%
CN(C)C(=O)c1cc2cnc(Nc3ccc(-c4csc5c(=O)cc(N6CCOCC6)oc45)cc3)nc2n1C1CCCC1,0.0235% (active),-46.7% (active),2.54% (active),-9.43% (active),12.4%,-28.3% (active),-7.11% (active),2.63% (active),-8.99% (active),0.628% (active)

SMILES,growth (SR leukemia),growth (RPMI-8226 leukemia),growth (OVCAR-8 ovarian),growth (OVCAR-5 ovarian),growth (OVCAR-4 ovarian),growth (SK-OV-3 ovarian),growth (IGROV1 ovarian),growth (OVCAR-3 ovarian),growth (HS 578T breast),growth (NCI/ADR-RES ovarian)
Cn1c(COC(=O)NCCN2CCOCC2)nc2c(N3CCOCC3)nc(-c3ccccc3)nc21,-5.83% (active),-26.2% (active),7.67% (active),-86.6% (active),-61.1% (active),77.7%,-93.3% (active),-86.5% (active),-35% (active),-12.7% (active)
COc1ccc2c(/C=C3/C(=O)NC(=S)NC3C)cc(=O)oc2c1 (stereo not given),96.6%,117%,91.6%,94.1%,100%,100%,96.2%,101%,100%,99%
COc1cc(Nc2cc(O)c3c(=O)cc(-c4ccccc4)oc3c2)cc(OC)c1,17.3%,17.1%,26.1%,45.5%,59.3%,35.9%,42.1%,0.368% (active),12.4%,22.2%
O=C1CCC(NC(=S)Nc2ccccc2)N1 (stereo not given),93.8%,101%,107%,111%,107%,117%,102%,106%,105%,96.9%
COc1ccc(NC(=O)c2sc3nc(C)c(C(=O)CCc4cccc(OC)c4)cc3c2N)cc1,20.4%,45.7%,90.9%,68.9%,76.5%,70.5%,75.8%,26.1%,82%,61.3%
COc1cc2nc(-c3ccc(C(F)(F)F)cc3)cc(OCCCN3CCC(O)CC3)c2cc1OC,10.9%,9.93% (active),44.1%,42.8%,59.7%,65.8%,27.2%,64%,64.7%,37.6%
Cc1nc2sc(C(=O)Nc3ccccc3)c(N)c2cc1C(=O)c1ccc(C(F)(F)F)cc1,81.9%,102%,101%,97.9%,87.3%,69.3%,101%,110%,85.6%,99%
COc1ccccc1Nc1cc(O)c2c(=O)cc(-c3ccccc3)oc2c1,5.75% (active),16.4%,32.4%,78.1%,65.6%,50.7%,51.4%,5.9% (active),45.6%,11.5%
O=C(CN1CCOCC1)Nc1ccc2ncnc(Nc3ccc(OCc4cccc(F)c4)c(Cl)c3)c2c1,64.3%,44.7%,63.1%,69.2%,72%,6.86% (active),23.2%,58%,100%,44.7%
Cn1c(COC(=O)N2CCCCC2)nc2c(N3CCOCC3)nc(-c3ccccc3)nc21,0.966% (active),-29.5% (active),-6.61% (active),-79.8% (active),-78.4% (active),60.2%,-80.6% (active),-85.3% (active),-36.1% (active),-8.64% (active)
O=C(Nc1cccc(Cl)c1)Oc1c(Br)c(Br)c(Br)c(Br)c1Br,107%,73.2%,88.9%,102%,95.4%,62.6%,107%,88.5%,84.3%,96.4%
CC(=O)c1c[nH]c2ccc(-c3ccnc(Nc4ccc(NC(=O)C5CCCC5)c(CN5CCOCC5)c4)n3)cc12,3.58% (active),-42.2% (active),7.02% (active),-11.6% (active),-14% (active),10.6%,-14.8% (active),-7.43% (active),-27.7% (active),-4.77% (active)
Nc1nc(SN=Nc2ccc(S(N)(=O)=O)cc2)c2[nH]cnc2n1,5.59% (active),-15.3% (active),11.2%,19.4%,34.7%,7.11% (active),39.8%,-13.7% (active),36.5%,17.6%
COc1ccccc1/C=N/NC1=NC2C(N1)N(C)C(=O)N2C (stereo not given),110%,119%,103%,102%,106%,95.4%,96.4%,107%,95.1%,105%
Clc1ccc(C2CC(c3cccc(Nc4ccncc4)c3)=NN2c2ccccc2)cc1 (stereo not given),2.19% (active),1.08% (active),-7.33% (active),82.6%,45.5%,81.4%,25.9%,64.4%,83.9%,78.8%
CCCCCCNC(=O)Oc1ccc(/C(=C(/CC)Cc2ccccc2)c2ccc(OCCN(CC)CC)cc2)cc1,-27.3% (active),26.8%,61.4%,83.2%,66.4%,89%,76.6%,72.4%,69.7%,70.6%
CC(=O)NCCCS(=O)(=O)O,101%,113%,104%,100%,107%,103%,108%,108%,83.4%,101%
COc1ccc(C2CC(c3cccc(Nc4ccncc4)c3)=NN2c2cc(Cl)cc(Cl)c2)cc1 (stereo not given),2.77% (active),14.9%,-31.8% (active),82.5%,28.2%,75%,17.3%,49%,56.7%,66.8%
Nc1ncc(C#Cc2cncc(NC(=O)c3cccc(C(F)(F)F)c3)c2)c2cccnc12,37.7%,60.7%,47.5%,52.9%,25.6%,67.3%,40.4%,84.6%,27%,66.1%
Cc1ccccc1C(c1ccccc1)c1ccccc1C,104%,89.5%,89.8%,85%,108%,75.1%,92.2%,104%,106%,104%
Clc1ccc(N2N=C(c3cccc(Nc4ccncc4)c3)CC2c2ccccc2)cc1 (stereo not given),51.7%,92.7%,94.5%,90%,88.9%,87.6%,92.9%,97.1%,72.7%,101%
